The structures appear in SMILES notation. Several values for one entry are separate records, joined by “and”; a condition that tells them apart may be missing. Identical values can stand only once. Results filed as inconclusive are left out. Some compounds were tested as several samples or in several runs, with calls that do not always agree. Activity calls are given as the source filed them. Unless noted, calls come from the whole dose curve; as a rule, active = well fitted curve in the direction sought with a large enough effect in the repeat runs; inconclusive = weak or mixed curves; inactive = no such curve, though single readings can be large; an effect the other way counts as inactive or inconclusive.

A short description of assay [1]: qHTS assay for small molecule agonists of the p53 signaling pathway (AID 651631; calls by dose curve; note: nearly all actives have a fitted effect of over 15% in size). The gist of the method:
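HCT-116 cells carrying a beta-lactamase reporter under p53 response elements were dosed with compound for 16 h at 37 °C. LiveBLAzer B/G FRET substrate was then added for 2 h at room temperature, and fluorescence intensity was read to detect pathway agonism.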
(In general: qHTS replaces the single test concentration by a dilution series.)

A short description of assay [2]: qHTS assay for small molecules that induce genotoxicity in human embryonic kidney cells expressing luciferase-tagged ATAD5 (AID 651632). Note: nearly all actives have a fitted effect of over 15% in size. The method in brief:
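Quantitative HTS in HEK293T expressing luciferase-tagged ATAD5, whose levels rise upon DNA damage. Exposure ran 16 hr at 37C and 5% CO2, with luminescence read 30 min after Amplite addition at room temperature.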

The nature of assay [3]: qHTS assay for small molecule agonists of the p53 signaling pathway - cell viability (AID 651633; calls by dose curve;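 note: p53RE-bla HCT reporter cells with a stable beta-lactamase p53 reporter; series mostly up to about 83 µM; nearly all actives have a fitted effect of over 30% in size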). The method in brief: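 Viability counter-read: CellTiter-Glo luminescence (30 min, room temperature) in the same p53RE-bla plates. These plates had been exposed to compounds for 16 h at 37 C.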
Assay [4] can be described thus: qHTS assay for small molecules that induce genotoxicity in human embryonic kidney cells expressing luciferase-tagged ATAD5 - cell viability (AID 651634; calls by dose curve; note: nearly all actives have a fitted effect of over 25% in size). The gist of the method: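 After 15.5 hr incubation with compound at 37C, 5% CO2, HEK293T ATAD5-luciferase cells received CellTiter-Fluor reagent; fluorescence intensity was quantified following 30 min at 37C.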
Assay [5] can be described thus: qHTS assay for small molecule disruptors of the mitochondrial membrane potential - cell viability (AID 720634; calls by dose curve; note: nearly all actives have a fitted effect of over 20% in size; note: potency is the fitted concentration of half-maximal effect). The gist of the method:
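ATP-based luminescent viability readout (CellTiter-Glo, 30 min, room temperature) in HepG2 cells multiplexed with the m-MPI membrane potential dye; compound exposure lasted 1 hr at 37 C.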

Assay [6] is described as follows: qHTS assay for small molecule disruptors of the mitochondrial membrane potential (AID 720635). Note: potency is the fitted concentration of half-maximal effect. The method in brief:
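Mitochondrial membrane potential tracked with Mito-MPS dye, red aggregates (ex 540/em 590 nm) against green monomers (ex 490/em 535 nm). Compound treatment 1 hr at 37C, dye 30 min in HepG2.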

Assay [7] in a line: qHTS assay to test for compound auto fluorescence at 590 nm (red) in HepG2 cells (AID 720674). The method in brief:
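We screened compounds on adherent HepG2 cells, incubating them for an hour at 37 C in 5% CO2 before reading emission at 590 nm under 540 nm excitation; values reflect equivalence to Rose Bengal sodium fluorescence.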

Assay [8] in a line: qHTS assay to test for compound auto fluorescence at 535 nm (green) in HepG2 cells (AID 720675).
The nature of assay [9]: qHTS assay to test for compound auto fluorescence at 460 nm (blue) in HEK293 cells (AID 720678). The method in brief:
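HEK293 cells (2,000 per well, medium with 10% dialyzed FBS) attached for 4-5 hr at 37C, then received compound and stood overnight at 37C, 5% CO2. Blue fluorescence was read at Ex/Em 405/460 nm and expressed relative to triamterene.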

A short description of assay [10]: qHTS assay to test for compound auto fluorescence at 590 nm (red) in HEK293 cells (AID 720679). The gist of the method:
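HEK293 cells (2,000/well, medium with 10% dialyzed FBS) attached for 4-5 hr at 37C, received 23 nL compound and were incubated overnight at 37C, 5% CO2. Red fluorescence was then read at 540/590nm Ex/Em, referenced to Rose Bengal sodium.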

`CN(C)C(=O)C(c1ccccc1)c1ccccc1`: the Potency result in assay [1], in assay [2], in assay [3], in assay [4], in [5] and in assay [6] was “inactive” in each case. Besides, the result in assay [7], in assay [8], in assay [9] and in assay [10] was inactive.

On to `COP(=S)(OC)SCN1C(=O)c2ccccc2C1=O`, for which the Potency result in assay [1], in [2], in assay [3], in [4], in assay [5] and in assay [6] was “inactive” each time. In addition, the call in assay [7], in [8], in [9] and in assay [10] was inactive.

In the case of `OCc1ccco1`, the Potency result in assay [1], in assay [2], in [3], in assay [4], in [5] and in assay [6] was “inactive” in each case. In addition, the compound was classed as inactive in [7], in assay [8], in assay [9] and in [10].

Take `O=C(O)C(Br)Br`: the Potency result in assay [1], in assay [2], in assay [3], in assay [4], in assay [5] and in assay [6] was “inactive” throughout. Also, the result in [7], in assay [8], in [9] and in assay [10] was inactive.

In the case of `COC(=O)Nc1cccc(OC(=O)Nc2cccc(C)c2)c1`, the Potency entry in assay [1], in [2], in assay [3] and in assay [4] was “inactive” each time. Moreover, the Potency was 7.7 µM (active) in [5]; 2.73 µM (active) and 3.86 µM (active) in assay [6]. The call in assay [7], in assay [8], in assay [9] and in assay [10] was inactive.

For the compound `CC(C)(C)C(=O)CCl`, the Potency entry in assay [1], in assay [2], in assay [3], in assay [4], in assay [5] and in assay [6] was “inactive” throughout. Besides, the compound was classed as inactive in assay [7], in assay [8], in assay [9] and in assay [10].

In the case of `O=[N+]([O-])c1cc([As](=O)(O)O)ccc1O`, the Potency entry in assay [1], in assay [2], in assay [3], in [4], in assay [5] and in assay [6] was “inactive” in each case. Besides, the result in assay [7], in assay [8], in assay [9] and in [10] was inactive.

Regarding `O=[N+]([O-])c1ccc(Cl)cc1`, the Potency entry in assay [1], in [2], in assay [3], in [4], in assay [5] and in assay [6] was “inactive” each time. The result in assay [7], in [8], in assay [9] and in assay [10] was inactive.

As for `CCOc1ccc(N)cc1`, the Potency entry in [1], in assay [2], in [3], in assay [4], in [5] and in [6] was “inactive” each time. The compound was classed as inactive in assay [7], in assay [8], in assay [9] and in assay [10].

As to `O=C/C=C/c1ccccc1`, the Potency result in assay [1], in assay [2], in assay [3], in assay [4], in [5] and in assay [6] was “inactive” throughout. Besides, the call in assay [7], in [8], in assay [9] and in assay [10] was inactive.

With `CNC(=O)O/N=C(\SC)C(=O)N(C)C`, the Potency entry in assay [1], in [2], in assay [3], in [4], in assay [5] and in assay [6] was “inactive” each time. Also, the compound was classed as inactive in assay [7], in assay [8], in assay [9] and in assay [10].

Turning to `OCC(O)CCl` (stereo not given), the Potency result in assay [1], in [2], in assay [3], in assay [4], in [5] and in [6] was “inactive” in each case. Moreover, the compound was called inactive in assay [7], in assay [8], in [9] and in assay [10].

`N#CN=C(N)N`: the Potency result in [1], in [2], in assay [3], in assay [4], in assay [5] and in assay [6] was “inactive” throughout. The result in assay [7], in assay [8], in assay [9] and in assay [10] was inactive.

Take `CC(C)CCCCCCOC(=O)c1ccccc1C(=O)OCCCCCCC(C)C`: the Potency entry in [1], in [2], in assay [3], in assay [4], in assay [5] and in [6] was “inactive” in each case. For the same compound, the result in assay [7], in [8], in assay [9] and in assay [10] was inactive.

For `COc1nc(NC(C)C)nc(NC(C)C)n1`, the Potency entry in assay [1], in [2], in assay [3], in assay [4], in assay [5] and in assay [6] was “inactive” each time. The compound was called inactive in assay [7], in assay [8], in assay [9] and in assay [10].

Take `Cc1ccccc1N`: the Potency result in assay [1], in assay [2], in [3], in [4], in [5] and in assay [6] was “inactive” in each case. Besides, the outcome in [7], in [8], in assay [9] and in assay [10] was inactive.

Regarding `C=CCN=C=S`, the Potency entry in assay [1], in assay [2], in assay [3], in assay [4], in assay [5] and in assay [6] was “inactive” throughout. In addition, the compound was classed as inactive in [7], in assay [8], in [9] and in [10].

For the compound `Cc1ccc(O)c(C)c1`, the Potency result in assay [1], in assay [2], in assay [3], in [4], in [5] and in [6] was “inactive” throughout. Moreover, the outcome in assay [7], in assay [8], in assay [9] and in assay [10] was inactive.

For the compound `C=CC(=O)OCCCCCC(C)C`, the Potency entry in assay [1], in assay [2], in [3], in [4], in assay [5] and in assay [6] was “inactive” in each case. The call in assay [7], in assay [8], in assay [9] and in assay [10] was inactive.

For the compound `N#Cc1ccccn1`, the Potency result in assay [1], in assay [2], in assay [3], in [4], in assay [5] and in [6] was “inactive” in each case. Besides, the compound was called inactive in assay [7], in assay [8], in assay [9] and in assay [10].

`CCCCC(CC)C(=O)Cl` (stereo not given): the Potency result in [1], in assay [2], in assay [3], in assay [4], in [5] and in assay [6] was “inactive” in each case. The compound was classed as inactive in [7], in assay [8], in assay [9] and in assay [10].

Turning to `CCSC(=O)N1CCCCCC1`, the Potency result in assay [1], in assay [2], in assay [3], in assay [4], in assay [5] and in assay [6] was “inactive” in each case. In addition, the call in assay [7], in assay [8], in assay [9] and in [10] was inactive.

As for `COP(=S)(OC)Oc1ccc(SC)c(C)c1`, the Potency result in assay [1], in [2], in [3] and in assay [4] was “inactive” in each case. The Potency result in assay [5] was “inactive and 24.3 µM (active)”; in [6] it was 53.9 µM (active) and 27.3 µM (active). The compound was classed as inactive in assay [7], in assay [8], in [9] and in assay [10].
